# Calls of active or inactive are those of the source. The calls were made as follows: active = hit-call score of the fitted dose curve at least 0.9, where 1 is the maximum; inactive = score below 0.9.
# Legend:
# Settings in all cases: primary human HUVEC with PBMC; actives raise or lower the signal
# [1] = read-out: Interleukin-1 alpha (IL1a), IL1A (gene 3552); test: BSK_LPS_IL1a: BioMAP Diversity Plus: LPS Assay for Interleukin-1 alpha (IL1a) Biomarker Activity (AID 2283080)
# Procedure, shortened: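 Human umbilical vein endothelial cells co-cultured with PBMC and stimulated with LPS; IL-1a measured by ELISA 24 h after dosing. Bidirectional fitting against DMSO; cytotoxicity checked by SRB staining in parallel cultures.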
# [2] = read-out: Monocyte Chemoattractant Protein-1 (MCP1), CCL2 (gene 6347); test: BSK_LPS_MCP1: BioMAP Diversity Plus: LPS Assay for Monocyte Chemoattractant Protein-1 (MCP1) Biomarker Activity (AID 2283081);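 as to AC50: secreted MCP-1 protein quantified by ELISA in culture supernatant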
# Procedure, shortened: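 Human umbilical vein endothelial cells co-cultured with PBMC, LPS-stimulated; secreted MCP-1 measured by ELISA 24 h after compound addition. Bidirectional curve fitting against DMSO baseline; SRB total-protein staining in parallel cultures for cytotoxicity.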
# [3] = BSK_LPS_PGE2: BioMAP Diversity Plus: LPS Assay for Prostaglandin E2 (PGE2) Biomarker Activity (AID 2283082);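 as to AC50: secreted prostaglandin E2 measured by ELISA in LPS-stimulated co-culture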
# Procedure, shortened: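 HUVEC plus PBMC co-culture stimulated with LPS; secreted PGE2 quantified by ELISA 24 h after chemical dosing. Activity fitted bidirectionally against DMSO as negative control and baseline; parallel SRB total-protein staining served as cytotoxicity check.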
# [4] = read-out: Macrophage colony-stimulating factor (MCSF), CSF1 (gene 1435); test: BSK_LPS_MCSF: BioMAP Diversity Plus: LPS Assay for Macrophage colony-stimulating factor (MCSF) Biomarker Activity (AID 2283083)
# Procedure, shortened: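 HUVEC–PBMC co-culture, M-CSF measured by ELISA 24 h after chemical dosing. Fitted in both directions relative to DMSO as negative control; overt cytotoxicity assessed by SRB total-protein staining in parallel cultures.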
# [5] = read-out: Tissue Factor, F3 (gene 2152); test: BSK_LPS_TissueFactor: BioMAP Diversity Plus: LPS Assay for Tissue Factor Biomarker Activity (AID 2283084)
# Procedure, shortened: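 Human umbilical vein endothelial cells co-cultured with PBMC were dosed with compound. Cell-surface CD142 was measured by ELISA 24 h later. Activity was fitted bidirectionally against DMSO, with SRB total-protein staining in parallel cultures for cytotoxicity.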
# [6] = read-out: Tumor necrosis factor (Homo sapiens) (UniProt P01375); test: BSK_LPS_TNFa: BioMAP Diversity Plus: LPS Assay for Tumour Necrosis Factor alpha (TNFa) Biomarker Activity (AID 2283085);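 as to AC50: TNFa protein level quantified by ELISA in the co-culture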
# Procedure, shortened: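 Human umbilical vein endothelial cells co-cultured with PBMC were exposed to test chemical and TNFa measured by ELISA 24 h after dosing. Bidirectional curve fitting was done relative to DMSO as negative control and baseline.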
# [7] = read-out: Vascular cell adhesion molecule 1 (VCAM1), VCAM1 (gene 7412); test: BSK_LPS_VCAM1: BioMAP Diversity Plus: LPS Assay for Vascular cell adhesion molecule 1 (VCAM1) Biomarker Activity (AID 2283086)
# Procedure, shortened: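 Human umbilical vein endothelial cells co-cultured with peripheral blood mononuclear cells under LPS stimulation were exposed to test chemical for 24 h. VCAM-1 levels were then measured by ELISA, with bidirectional curve fitting relative to DMSO as negative control and baseline.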
# [8] = read-out: CD38, CD38 (gene 952); test: BSK_SAg_CD38: BioMAP Diversity Plus: SAg Assay for CD38 Biomarker Activity (AID 2283087)
# Procedure, shortened: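 Fluorescence ELISA of cell-surface CD38 served as the read-out, with either increase or decrease fitted against DMSO controls. Cells were a human umbilical vein endothelium plus PBMC co-culture under SEB/TSST-1 stimulation, measured 24 h after dosing.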
# [9] = read-out: CD40, CD40 (gene 958); test: BSK_SAg_CD40: BioMAP Diversity Plus: SAg Assay for CD40 Biomarker Activity (AID 2283088)
# Procedure, shortened: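 HUVEC plus PBMC co-culture, superantigen-activated, with CD40 read by ELISA 24 h after dosing. Curves fitted in both directions against DMSO. Overt cytotoxicity checked by parallel SRB total-protein staining.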
# [10] = read-out: CD69, CD69 (gene 969); test: BSK_SAg_CD69: BioMAP Diversity Plus: SAg Assay for CD69 Biomarker Activity (AID 2283089);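 as to AC50: cell surface CD69 protein quantified by ELISA with fluorescence detection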
# Procedure, shortened: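 ELISA, fluorescence read-out: CD69 on human umbilical vein endothelial cell + PBMC co-culture, 24 h post-dosing. Gain or loss of signal fitted bidirectionally against DMSO baseline.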
# Tumor necrosis factor (Homo sapiens), sequence (P01375 whole entry, looked up): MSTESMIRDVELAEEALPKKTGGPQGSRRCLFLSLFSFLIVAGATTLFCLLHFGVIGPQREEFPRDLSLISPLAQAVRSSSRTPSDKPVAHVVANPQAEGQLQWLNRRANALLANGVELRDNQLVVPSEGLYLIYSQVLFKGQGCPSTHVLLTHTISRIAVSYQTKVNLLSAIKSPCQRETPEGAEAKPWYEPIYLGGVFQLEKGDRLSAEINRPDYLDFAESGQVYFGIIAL
smiles,measurement,setting,value
CC(C)=CC1C(C(=O)OCc2coc(Cc3ccccc3)c2)C1(C)C (centres undefined),outcome,[1],inactive
same,outcome,[2],inactive
same,outcome,[3],inactive
same,outcome,[4],inactive
same,outcome,[5],inactive
same,outcome,[6],inactive
same,outcome,[7],inactive
same,outcome,[8],inactive
same,outcome,[9],inactive
same,AC50,[10],11.4 µM (active)
CCC(C)n1c(=O)[nH]c(C)c(Br)c1=O (centres undefined),outcome,[1],inactive
same,outcome,[2],inactive
same,outcome,[3],inactive
same,outcome,[4],inactive
same,outcome,[5],inactive
same,AC50,[6],10.5 µM (active)
same,outcome,[7],inactive
same,outcome,[8],inactive
same,outcome,[9],inactive
same,outcome,[10],inactive
C=CCOC(=O)C(C)(C)OC(=O)c1cc(-n2c(=O)cc(C(F)(F)F)n(C)c2=O)ccc1Cl,outcome,[1],inactive
same,outcome,[2],inactive
same,outcome,[3],inactive
same,AC50,[4],13.9 µM (active)
same,outcome,[5],inactive
same,outcome,[6],inactive
same,outcome,[7],inactive
same,AC50,[8],10.8 µM (active)
same,AC50,[10],6.29 µM (active)
CCOc1cc(C(C)(C)C)ccc1C1COC(c2c(F)cccc2F)=N1 (centres undefined),AC50,[1],30.5 µM (active)
same,AC50,[2],33.4 µM (active)
same,AC50,[3],32.1 µM (active)
same,AC50,[4],20.9 µM (active)
same,AC50,[5],36.8 µM (active)
same,AC50,[6],30.4 µM (active)
same,AC50,[7],31.4 µM (active)
same,AC50,[8],18.8 µM (active)
same,AC50,[9],15.8 µM (active)
same,AC50,[10],20.5 µM (active)
CCCC(=NOCC)C1=C(O)CC(CC(C)SCC)CC1=O (centres undefined),outcome,[1],inactive
same,outcome,[2],inactive
same,outcome,[3],inactive
same,outcome,[4],inactive
same,outcome,[5],inactive
same,outcome,[6],inactive
same,outcome,[7],inactive
same,outcome,[8],inactive
same,outcome,[9],inactive
same,outcome,[10],inactive
CC(C)C1(C)N=C(c2ncccc2C(=O)O)NC1=O (centres undefined),outcome,[1],inactive
same,outcome,[2],inactive
same,outcome,[3],inactive
same,outcome,[4],inactive
same,outcome,[5],inactive
same,outcome,[6],inactive
same,outcome,[7],inactive
same,outcome,[8],inactive
same,outcome,[9],inactive
same,outcome,[10],inactive
CCCCC(O)(Cn1cncn1)c1ccc(Cl)cc1Cl (centres undefined),outcome,[1],inactive
same,outcome,[2],inactive
same,AC50,[3],3.81 µM (active)
same,outcome,[4],inactive
same,outcome,[5],inactive
same,outcome,[6],inactive
same,outcome,[7],inactive
same,outcome,[8],inactive
same,outcome,[9],inactive
same,outcome,[10],inactive
Cc1nc(N(C)C)nc(OC(=O)N(C)C)c1C,outcome,[1],inactive
same,outcome,[2],inactive
same,outcome,[3],inactive
same,outcome,[4],inactive
same,outcome,[5],inactive
same,outcome,[6],inactive
same,outcome,[7],inactive
same,outcome,[8],inactive
same,outcome,[9],inactive
same,outcome,[10],inactive
O=C1C2CC=CCC2C(=O)N1SC(Cl)(Cl)Cl (centres undefined),outcome,[1],inactive
same,outcome,[2],inactive
same,outcome,[3],inactive
same,AC50,[4],29 µM (active)
same,AC50,[5],31.4 µM (active)
same,AC50,[6],36.6 µM (active)
same,AC50,[7],14.3 µM (active)
same,AC50,[8],30.5 µM (active)
same,outcome,[9],inactive
same,outcome,[10],inactive
COP(=S)(OC)Oc1ccc([N+](=O)[O-])c(C)c1,outcome,[1],inactive
same,AC50,[2],20 µM (active)
same,outcome,[3],inactive
same,AC50,[4],20 µM (active)
same,outcome,[5],inactive
same,outcome,[6],inactive
same,AC50,[7],31.5 µM (active)
same,outcome,[8],inactive
same,AC50,[9],7.6 µM (active)
same,AC50,[10],37 µM (active)
N#Cc1c(Cl)cccc1Cl,outcome,[1],inactive
same,outcome,[2],inactive
same,outcome,[3],inactive
same,outcome,[4],inactive
same,outcome,[5],inactive
same,outcome,[6],inactive
same,outcome,[7],inactive
same,outcome,[8],inactive
same,outcome,[9],inactive
same,outcome,[10],inactive
O=C(O)c1c(Cl)ccc2cc(Cl)cnc12,outcome,[1],inactive
same,outcome,[2],inactive
same,outcome,[3],inactive
same,outcome,[4],inactive
same,outcome,[5],inactive
same,outcome,[6],inactive
same,outcome,[7],inactive
same,outcome,[8],inactive
same,outcome,[9],inactive
same,outcome,[10],inactive
COCc1cnc(C2=NC(C)(C(C)C)C(=O)N2)c(C(=O)O)c1 (centres undefined),outcome,[1],inactive
same,outcome,[2],inactive
same,outcome,[3],inactive
same,outcome,[4],inactive
same,outcome,[5],inactive
same,outcome,[6],inactive
same,outcome,[7],inactive
same,outcome,[8],inactive
same,outcome,[9],inactive
same,outcome,[10],inactive
CCOP(=S)(OCC)Oc1nc(Cl)n(C(C)C)n1,outcome,[1],inactive
same,outcome,[2],inactive
same,AC50,[3],14.1 µM (active)
same,outcome,[4],inactive
same,outcome,[5],inactive
same,outcome,[6],inactive
same,outcome,[7],inactive
same,outcome,[8],inactive
same,outcome,[9],inactive
same,outcome,[10],inactive
N#Cc1c[nH]cc1-c1cccc2c1OC(F)(F)O2,AC50,[1],14.8 µM (active)
same,AC50,[2],17.9 µM (active)
same,outcome,[3],inactive
same,AC50,[4],26.3 µM (active)
same,outcome,[5],inactive
same,AC50,[6],29.8 µM (active)
same,AC50,[7],20 µM (active)
same,AC50,[8],29.1 µM (active)
same,AC50,[9],20 µM (active)
same,AC50,[10],24.5 µM (active)
CC1(C)C(C=C(Cl)Cl)C1C(=O)OC(C#N)c1cccc(Oc2ccccc2)c1 (centres undefined),outcome,[1],inactive
same,outcome,[2],inactive
same,AC50,[3],4.89 µM (active)
same,outcome,[4],inactive
same,outcome,[5],inactive
same,AC50,[6],0.838 µM (active)
same,outcome,[7],inactive
same,outcome,[8],inactive
same,outcome,[9],inactive
same,outcome,[10],inactive
COc1ccc(-c2ccccc2)cc1NNC(=O)OC(C)C,outcome,[1],inactive
same,outcome,[2],inactive
same,AC50,[3],1.84 µM (active)
same,outcome,[4],inactive
same,outcome,[5],inactive
same,AC50,[6],4.44 µM (active)
same,outcome,[7],inactive
same,outcome,[8],inactive
same,outcome,[9],inactive
same,outcome,[10],inactive
Cc1cnc(C2=NC(C)(C(C)C)C(=O)N2)c(C(=O)O)c1 (centres undefined),outcome,[1],inactive
same,outcome,[2],inactive
same,outcome,[3],inactive
same,outcome,[4],inactive
same,outcome,[5],inactive
same,outcome,[6],inactive
same,outcome,[7],inactive
same,outcome,[8],inactive
same,outcome,[9],inactive
same,outcome,[10],inactive
